Source: PubChem
ABCB6 inh MLPCN: inhibitors of human ABC transporter ABCB6. Q9NP58. K562-ABCB6 porphyrin accumulation, flow cytometry, 1 h; stronger effect = lower value. fluorescence ratio to DMSO, % at 10 µM. 360,000 compounds, 0.19% hits. AID 602162;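 active = fluorescence ratio to DMSO below 75%, the collection mean minus 3 SD; inconclusive = too few cells collected in the well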;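 also: signal is porphyrin accumulated inside mitochondria; 100% equals median channel fluorescence of DMSO control wells; lower ratio means ABCB6 inhibition with less porphyrin fluorescence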
Target sequence (Q9NP58 whole entry, looked up): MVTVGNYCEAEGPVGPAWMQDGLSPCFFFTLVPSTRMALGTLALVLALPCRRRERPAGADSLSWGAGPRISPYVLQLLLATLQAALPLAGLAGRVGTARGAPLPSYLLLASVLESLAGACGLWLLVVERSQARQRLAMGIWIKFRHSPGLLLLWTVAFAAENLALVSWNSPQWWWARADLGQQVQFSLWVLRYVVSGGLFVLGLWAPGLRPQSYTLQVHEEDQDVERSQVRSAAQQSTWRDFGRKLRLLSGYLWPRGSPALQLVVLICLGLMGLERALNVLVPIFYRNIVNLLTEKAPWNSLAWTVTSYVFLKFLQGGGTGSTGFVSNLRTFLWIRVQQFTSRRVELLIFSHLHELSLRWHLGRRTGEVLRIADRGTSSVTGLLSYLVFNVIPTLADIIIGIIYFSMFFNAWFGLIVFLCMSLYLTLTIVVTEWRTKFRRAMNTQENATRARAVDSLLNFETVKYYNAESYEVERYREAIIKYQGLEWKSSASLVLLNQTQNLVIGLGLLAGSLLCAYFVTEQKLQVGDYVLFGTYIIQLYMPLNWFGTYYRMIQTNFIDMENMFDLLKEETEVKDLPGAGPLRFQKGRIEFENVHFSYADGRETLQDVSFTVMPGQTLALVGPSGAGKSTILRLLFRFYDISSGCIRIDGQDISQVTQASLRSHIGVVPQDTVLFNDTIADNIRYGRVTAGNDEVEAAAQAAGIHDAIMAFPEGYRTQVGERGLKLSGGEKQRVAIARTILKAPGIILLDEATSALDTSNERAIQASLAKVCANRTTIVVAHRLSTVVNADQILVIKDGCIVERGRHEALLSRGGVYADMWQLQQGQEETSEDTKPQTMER
Granule exo inh: blocks lytic granule exocytosis. 360,000 compounds, 0.66% hits. inhibition, % at 10 µM. TALL-104 LAMP-1 surface exposure, flow cytometry; cells stimulated with thapsigargin and PMA;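 active = inhibition above about 55%, limit read from the data; inconclusive = no clear call, values can overlap the other calls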
Myeloid diff MLP: compounds promoting myeloid differentiation; ER-HoxA9 myeloid progenitors, lysozyme-GFP differentiation, flow cytometry; calls only at 10 µM; 360,000 compounds, 1% hits;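 active = normalized GFP-positive differentiation at or above the plate's own cutoff, the solvent-only control mean plus 3 SD; inconclusive = no clear call, values can overlap the other calls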;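 also: cells exposed to compound for four days before flow analysis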
An asterisk follows results filed as active. Rows were chosen to be rich in hits. Some 1.8% of all compounds tested hit in one or more screens of this group.

Cc1cc(Br)ccc1SCC(=O)OCC(=O)NC1CC1 was read as ABCB6 inh MLPCN 143.0, Granule exo inh 0.4 and Myeloid diff MLP active.
`CC(/C=N/N1CCN(c2ccccc2)CC1)=C\c1ccccc1` gave ABCB6 inh MLPCN 100.0, Granule exo inh -10.0 and Myeloid diff MLP inactive.
`COc1cc(NC(=O)c2ccc3c(c2)OCO3)c2ncccc2c1` gave ABCB6 inh MLPCN 87.0, Granule exo inh 0.7 and Myeloid diff MLP inactive.
Screening C=CCN1C(=O)/C(=C/C=C2/N(CC)c3ccc(S(=O)(=O)N(C)C)cc3N2CC)SC1=S returned ABCB6 inh MLPCN 148.0, Granule exo inh 0.8 and Myeloid diff MLP active.
For CCCCN(CCCC)CCNC(=O)CN1C(=O)COc2ccc(S(=O)(=O)N3CCC(C)CC3)cc21 the results were ABCB6 inh MLPCN 101.0, Granule exo inh -1.2 and Myeloid diff MLP inactive.
For O=C1OCC(O)=C1Cc1ccccc1 the results were ABCB6 inh MLPCN 100.0, Granule exo inh 21.9 and Myeloid diff MLP inactive.
For O=c1cc(SCc2ccccc2)nc[nH]1 the results were ABCB6 inh MLPCN 96.0, Granule exo inh 8.7 and Myeloid diff MLP inconclusive.
`Cc1ccccc1-n1nc(C(=O)c2cccs2)cc(-c2nc3ccccc3[nH]2)c1=N` gave ABCB6 inh MLPCN 95.0, Granule exo inh -1.0 and Myeloid diff MLP inactive.
Screening CC(/C=N\NC(=O)Cn1c(C)nc2ccccc21)=C\c1ccccc1 returned ABCB6 inh MLPCN 90.0, Granule exo inh -2.8 and Myeloid diff MLP active.
Screening CCN(CC)c1ccc2cc(-c3nc4ccccc4[nH]3)c(=O)oc2c1 returned ABCB6 inh MLPCN 707.0, Granule exo inh 14.4 and Myeloid diff MLP active.
`Cc1ccc(NC(=O)/C=C\C(=O)NCC(=O)O)cc1` gave ABCB6 inh MLPCN 100.0, Granule exo inh -5.0 and Myeloid diff MLP inactive.
For CCCNS(=O)(=O)c1ccc(CCC(=O)NCc2ccc3c(c2)OCO3)cc1 the results were ABCB6 inh MLPCN 106.0, Granule exo inh 0.2 and Myeloid diff MLP inactive.
Screening O=C(O)c1cccc(S(=O)(=O)Nc2ccc(N3CCCCC3)cc2)c1 returned ABCB6 inh MLPCN 102.0, Granule exo inh -1.9 and Myeloid diff MLP inactive.
C[C@@H]1CCCCCCCCC(=O)OCCN[C@H](C)CCCCCCCCC(=O)OCCN[C@H](C)CCCCCCCCC(=O)OCCN1 was read as ABCB6 inh MLPCN 101.0, Granule exo inh 1.1 and Myeloid diff MLP inactive.
Screening Cc1csc(=O)n1CC(=O)OCC(=O)NNC(=O)c1ccccc1 returned ABCB6 inh MLPCN 97.0, Granule exo inh -1.5 and Myeloid diff MLP inactive.
`CNC(=O)C1C(=S)NC(N)=C(C#N)C1c1ccccc1` (centres undefined) gave ABCB6 inh MLPCN 97.0, Granule exo inh 69.2* and Myeloid diff MLP inactive.
For Nc1c(C(=O)C2CC2)sc2nc(-c3cccs3)cc(C(F)(F)F)c12 the results were ABCB6 inh MLPCN inactive, Granule exo inh 1.0 and Myeloid diff MLP active.
`CCOC(=O)C1=C(C)N=c2s/c(=C/c3ccc(OCC(=O)O)cc3)c(=O)n2C1c1ccc(F)cc1` (centres undefined) gave ABCB6 inh MLPCN 103.0, Granule exo inh -10.3 and Myeloid diff MLP active.
Screening O=C1COc2ccc(S(=O)(=O)NCCc3ccccc3)cc2N1 returned ABCB6 inh MLPCN 91.0, Granule exo inh -6.6 and Myeloid diff MLP active.
Screening C/C(=N\Nc1nc(-c2ccccc2O)nc2ccccc12)c1ccccc1 returned ABCB6 inh MLPCN 96.0, Granule exo inh 0.8 and Myeloid diff MLP inactive.
`Cc1ccc(C(=O)NCC(=O)OCCCOC(=O)CNC(=O)c2ccc(C)c(C)c2)cc1C` gave ABCB6 inh MLPCN 89.0, Granule exo inh -0.8 and Myeloid diff MLP inactive.
COc1ccc(-c2cc(-c3ccccc3)nc(SC(C)C(=O)O)c2C#N)cc1 (centres undefined) was read as ABCB6 inh MLPCN 99.0, Granule exo inh -8.0 and Myeloid diff MLP inactive.
`CC(=O)Nc1cccc(C(=O)OCC(=O)N2CCC(c3ccccc3)=N2)c1` gave ABCB6 inh MLPCN 96.0, Granule exo inh -3.2 and Myeloid diff MLP inactive.
For CCOc1[nH]n(-c2ccc(Cl)cc2)c(=O)c1C=Nc1ccc(OC)cc1 the results were ABCB6 inh MLPCN 92.0, Granule exo inh -0.8 and Myeloid diff MLP active.
`Cn1c(=O)c2c(SCC(=O)Nc3nccs3)nc(C3CC3)nc2n(C)c1=O` gave ABCB6 inh MLPCN 161.0, Granule exo inh 5.0 and Myeloid diff MLP active.
For Cc1ccc(CNC(=O)C2CC3Cn4c(nc5cc6ccccc6cc54)C3N2C)o1 (centres undefined) the results were ABCB6 inh MLPCN 103.0, Granule exo inh 3.0 and Myeloid diff MLP inactive.
Screening CCCN(C(=O)C1CC(=O)N(c2ccccc2C(C)CC)C1)C1CCS(=O)(=O)C1 (centres undefined) returned ABCB6 inh MLPCN 102.0, Granule exo inh -5.5 and Myeloid diff MLP inactive.
`CC1=C(C(=O)OCCOC(C)C)C(c2cc3c(cc2Br)OCO3)C2=C(CCCC2=O)N1` (centres undefined) gave ABCB6 inh MLPCN 102.0, Granule exo inh 100.2* and Myeloid diff MLP inactive.
Screening Cc1ccc(NC(=O)CN2CCC(Cc3ccccc3)CC2)cc1S(=O)(=O)N(C)C returned ABCB6 inh MLPCN 487.0, Granule exo inh 16.0 and Myeloid diff MLP active.
CCCC(C(=O)NNC(=O)c1cc(C)oc1C)c1ccccc1 (centres undefined) was read as ABCB6 inh MLPCN 94.0, Granule exo inh 4.5 and Myeloid diff MLP inactive.
For CCC(C(=O)OCC(=O)NCc1ccc2c(c1)OCO2)c1ccccc1 (centres undefined) the results were ABCB6 inh MLPCN 103.0, Granule exo inh -2.1 and Myeloid diff MLP inactive.
Screening O=C(CC[C@H]1O[C@@H](n2ccc(=O)[nH]c2=O)[C@H](O)[C@@H]1O)N[C@H](Cc1ccccc1)C(=O)NCc1cccs1 returned ABCB6 inh MLPCN 103.0, Granule exo inh -4.2 and Myeloid diff MLP inactive.
`NCCNc1ccc(C(=O)N2c3ccccc3Sc3ccccc32)cc1[N+](=O)[O-]` gave ABCB6 inh MLPCN 96.0, Granule exo inh 66.1* and Myeloid diff MLP inactive.
`CCN(CC)S(=O)(=O)c1cc(C(=O)OC)ccc1Cl` gave ABCB6 inh MLPCN 99.0, Granule exo inh -2.6 and Myeloid diff MLP inactive.
For O=C(/C(=C(\[O-])c1ccccc1)[n+]1ccc2ccccc2c1)c1ccccc1 the results were ABCB6 inh MLPCN 129.0, Granule exo inh -4.0 and Myeloid diff MLP active.
For O=C(c1ccncc1)N1CCN(C(=O)c2ccco2)CC1 the results were ABCB6 inh MLPCN 102.0, Granule exo inh -2.6 and Myeloid diff MLP inactive.
Screening COc1ccc(CCNC(=O)Cn2nnc(C(=O)Nc3cccc(C)c3C)c2N)cc1OC returned ABCB6 inh MLPCN 94.0, Granule exo inh -0.4 and Myeloid diff MLP inactive.
For COC(=O)C1NC(=O)N2C(C(=O)OC)C(C)(C)S[C@H]12 (some centres undefined) the results were ABCB6 inh MLPCN 98.0, Granule exo inh 7.6 and Myeloid diff MLP inactive.
`CCOc1ccc(-c2cc(C(=O)NCc3cc(OC)cc(OC)c3)[nH]n2)c(C)c1` gave ABCB6 inh MLPCN 95.0, Granule exo inh 2.5 and Myeloid diff MLP inactive.
O=C(CSc1nnc(CNC(=O)c2ccco2)o1)Nc1ccccc1C(F)(F)F was read as ABCB6 inh MLPCN 97.0, Granule exo inh -15.6 and Myeloid diff MLP inactive.
Screening C/C(=N\Nc1ccccc1)c1c(O)cc(C)oc1=O returned ABCB6 inh MLPCN 102.0, Granule exo inh 1.1 and Myeloid diff MLP inactive.
Screening Clc1nssc1=Nc1ccccc1 returned ABCB6 inh MLPCN 98.0, Granule exo inh -0.8 and Myeloid diff MLP inactive.
Screening Cc1ccc(/C=N/NC(=O)NC2CCCCC2)o1 returned ABCB6 inh MLPCN 100.0, Granule exo inh 0.3 and Myeloid diff MLP inactive.
